Experimental data taken from paper PMC5540273 (PLoS ONE, 2017).

system: T1, p38-alpha; details: concentration: 1 μM, replicates: in singlicate; n = 1
T1 construct: gene MAPK14
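Also: KINOMEscan kinase panel screen.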

| Structure (SMILES) | %Inh |
| --- | --- |
| O=C(O)C(F)(F)F.O=C(O)C(F)(F)F.O=c1[nH]ccc2nc(N[C@@H]3CCCNC3)nc(Nc3ccc(S(=O)(=O)N4CCOCC4)cc3)c12 [GSK2177277] | 0% |
| COC(=O)Nc1nc2ccc(Oc3ccc(NC(=O)Nc4cc(C(F)(F)F)ccc4F)cc3)cc2n1C.Cl [GW692089] | 57% |
| O=C(Nc1n[nH]c2nc(-c3ccc(O)cc3)ccc12)C1CC1 [SB-710363] | 0% |
| c1ccc(-c2n[nH]cc2Nc2ccnc3ccccc23)nc1 [GW694077] | 2% |
| O=C(Nc1cccc(-c2nn3ccccc3c2-c2ccnc(Nc3cccc(F)c3)n2)c1)c1c(F)ccc(F)c1Cl [GSK357952] | 0% |
| Nc1ncc(-c2ccc3nccc(-c4ccncc4)c3c2)cc1S(=O)(=O)N1CCOCC1 [GSK1627798] | 0% |
| COc1ccc(Nc2nccc(NCCNC(=O)c3cc4ccccc4s3)n2)cc1 [GSK1379896] | 13% |
| CN(c1ccc(NC(=O)Nc2cc(C(F)(F)F)ccc2F)cc1)c1ccnc(Nc2ccc(S(N)(=O)=O)cc2)n1 [GW809893] | 9% |
| COc1ccc(CNC(=O)NC2CCN(c3ccnc(Nc4ccc(F)cc4)n3)CC2)cc1 [GSK1379788] | 19% |
| Cc1ccc(S(=O)(=O)Nc2ccc(Nc3nccc(Nc4cccc5[nH]ncc45)n3)cc2)cc1 [GSK581271] | 0% |
| COc1cccc(NC(=O)NC2CCN(c3ccnc(Nc4cc(OC)c(OC)c(OC)c4)n3)C2)c1 (stereo not drawn) [GSK1379763] | 24% |
| CC(C)c1nc(-c2cccc(NS(=O)(=O)c3c(F)cccc3F)c2F)c(-c2ccnc(Nc3ccc(N4CCOCC4)nc3)n2)s1 [GSK2008607] | 81% |
